Bioassay records deposited in PubChem by several laboratories.
HIF-2a block: inhibitors of HIF-2a. 786-0 RCC cells HIF-2a reporter, luciferase luminescence, overnight. inhibition, % at 18.8 µM. actives 0.72% (n = 360,000);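 active = inhibition of the luminescence signal of 40% or more relative to plate controls, in a single-dose primary screen at 18.75 µM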
TWEAK Fn14 block: blocks TWEAK-Fn14 interaction in a reporter cell assay. TWEAK-stimulated Fn14 reporter cells, luciferase luminescence, 8 h. inhibition, % at 10 µM. actives 2% (n = 360,000). AID 1159606; in the data active = inhibition above about 50%
aSyn UTR inh: 5' untranslated region of α-synuclein, MLPCN primary screen; AID 1813; alpha-synuclein 5'UTR reporter, inhibitor activity; actives 0.82% (n = 300,000); inhibition, % (tested at 7.5 µM); in the data active = inhibition above about 60%;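 also: H4 neuroglioblastoma cells stably carrying SNCA 5'UTR luciferase fusion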
C8 TRAIL sens: caspase-8 TRAIL sensitization; inhibition (viability loss, TRAIL sensitization), % at 10 µM; NB7+C8 cells + TRAIL, ATPlite viability luminescence; actives 1% (n = 360,000);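 active = compounds causing at least 50% loss of cell viability in the single-dose screen, relative to plate controls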
HSP90 refold inh: inhibitors of HSP90 luciferase refolding in rabbit reticulocyte lysate | actives 0.91% (n = 290,000) | AID 1789 | inhibition, % at 5.6 µM | luciferase refolding luminescence, 3 h;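 active = inhibition above the screen-wide mean plus 3 SD, computed separately per campaign, cut at about 16% in these data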;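 also: inhibitors lower the luminescence because luciferase stays unfolded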
TROY NFkB inh: TROY signaling inhibition | actives 0.98% (n = 360,000) | inhibition, % at 10 µM | Q293 LMP1-TROYcd NF-kB luciferase reporter, 4 h | AID 1347056;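 active = compounds whose plate-normalised and pattern-corrected inhibition of the luciferase reporter signal at the single screening dose is 50% or more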
Hits are given with their value; n = inactive; x = not tested or not shown. An excerpt weighted towards active compounds, which were near 3.9% of everything screened.

SMILES | HIF-2a block | TWEAK Fn14 block | aSyn UTR inh | C8 TRAIL sens | HSP90 refold inh | TROY NFkB inh
O=C(Nc1cccc(Cl)c1)c1ccc2sc([C@H]3C[C@H](O)[C@@H](CO)O3)nc2c1 | n | n | x | n | x | n
CC(C)C[C@@H]1COc2cccc(N3CCC[C@H]3CO)c2S(=O)(=O)N1 | n | n | x | n | x | n
Cc1nc(-c2ccccc2)sc1C(=O)NS(=O)(=O)c1ccc(CN2CCN(c3ccccc3)CC2)cc1 | n | n | x | n | x | n
COc1ccc(-n2c(N)c(C(=O)Nc3c(C)n(C)n(-c4ccccc4)c3=O)c3nc4ccccc4nc32)cc1 | n | n | n | n | n | n
CCCC[n+]1ccn(C2=C([O-])c3ccccc3C(=O)/C2=N\S(=O)(=O)c2ccc(Br)cc2)c1 | n | n | n | 55.9 | n | n
O=C(Nc1ccccc1)c1ccccc1NS(=O)(=O)c1ccc(Cl)s1 | n | n | n | n | n | 62.8
CN(Cc1ccccc1)C(=O)c1cccc(NC(=O)Cc2ccc(NC(=O)C3CCN(C(=O)C4CCC4)CC3)cc2)c1 | n | n | x | n | x | n
CC1(C)COCN1S(=O)(=O)c1ccc(C(=O)Nc2nnc(-c3ccc(Cl)s3)o2)cc1 | x | x | 92 | x | n | x
Cc1onc(-c2ccccc2)c1C(=O)N1CCC(C)(C(=O)O)C1 (configuration not stated) | n | n | x | n | x | n
COC(=O)[C@]12CCCCC=C1N(Cc1ccc(Cl)cc1Cl)C(=O)[C@H](CC(=O)N1CCN(C(=O)c3ccco3)CC1)C2 | n | n | x | n | x | n
CCn1nc(C(=O)NCCc2ccc(S(N)(=O)=O)cc2)c2ccccc2c1=O | n | n | n | 47 | n | n
CCCOc1ccc(C2=NNC(=O)CC2)cc1 | n | n | 77 | n | n | n
CCOc1ccc(CCN2C(=O)C(=O)N([C@@H](Cc3ccc(O)cc3)CN3CCC[C@@H]3CN3C(=O)C(=O)NC[C@@H]3Cc3ccccc3)C[C@@H]2Cc2ccccc2)cc1 | n | n | x | n | x | n
CCCCC1Cc2[nH]c(=S)[nH]c(=O)c2C(c2cccc3ccccc23)O1 (configuration not stated) | n | n | x | n | x | n
CC(C)=CCC/C(C)=C/CNC(=O)C[C@H]1C[C@H](C(=O)N2CCOCC2)[C@@]2(C)c3[nH]c4ccc(Cl)cc4c3CCN2C1=O | n | 51 | x | n | x | 51
Cc1ccc(/C=N/NC(=O)c2ccco2)cc1 | n | n | n | n | n | n
Cc1ccc(S(=O)(=O)C[C@@H]2OC[C@H](CO)N2S(=O)(=O)c2ccc(C)cc2)cc1 | n | x | x | n | x | x
CCCCCC(=O)N1C[C@@H](n2cc(C3CC3)nn2)[C@H](O)C[C@@H]1c1ccc(C)cc1 | n | n | x | n | x | n
CN(C)c1ccc(/C=C2/SC(=O)N(CCN=C3NS(=O)(=O)c4ccccc43)C2=O)cc1 | n | n | n | n | n | n
CN=c1scc(-c2ccccc2F)n1/N=C/c1ccc[nH]1 | 92.0 | 104.9 | 83.1 | 88.1 | 85.4 | 82.9
CCN(CC)CC(=O)Nc1ccc(-c2nc3cc(NC(=O)CN(CC)CC)ccc3o2)cc1 | n | n | n | n | n | n
Cc1ccc(-n2c(N)c(C(=O)Nc3c(C)n(C)n(-c4ccccc4)c3=O)c3nc4ccccc4nc32)cc1C | x | x | 74 | x | n | x
c1ccc(CNc2nc(Oc3ccncc3)c3sccc3n2)cc1 | n | 99 | x | n | x | n
CC1(C(=O)O)CCCN(C(=O)c2ccc(OC(F)F)cc2)C1 (configuration not stated) | n | n | x | n | x | n
Oc1[nH]c2ccccc2c1N=Nc1ccccc1Cl | n | n | x | n | x | n
SMILES | HIF-2a block | TWEAK Fn14 block | aSyn UTR inh | C8 TRAIL sens | HSP90 refold inh | TROY NFkB inh
C=C1C(=O)[C@]23C[C@H]1CCC2[C@]1(C)C(=O)CC[C@@](C)(C(=O)O)C1C[C@@H]3O (some centres not stated) | n | 72 | x | n | x | n
O=C(Cc1ccccn1)Nc1ccccc1 | n | 109.8 | n | n | n | n
OC(COCC1COc2ccccc2O1)CN1CCN(c2ccccn2)CC1 (configuration not stated) | n | n | n | n | 19 | n
CC1CN(S(=O)(=O)c2ccc(C(=O)OCc3ccc(C#N)cc3)cc2)CC(C)O1 (configuration not stated) | n | n | x | n | x | n
CCOCCOC(=O)c1[nH]c2c(c1C)C(=O)CC(c1ccccc1)C2 (configuration not stated) | n | n | n | n | n | n
COc1ccc(OCC(=O)NNc2c3ccccc3nc3ccccc23)cc1 | n | 56.6 | n | n | n | n
C[C@@H](CO)NC(=O)c1[nH]cnc1C(=O)Nc1cccc(Cl)c1 | n | n | x | n | x | n
CCOC(=O)COc1ccc(Br)cc1/C=C/c1[nH]c(=O)[nH]c(=O)c1[N+](=O)[O-] | n | 62 | n | n | n | n
OC(COCC1COc2ccccc2O1)CN1CCc2ccccc2C1 (configuration not stated) | n | n | n | n | n | n
Cc1cccc(NCc2cc(Cl)ccc2O)n1 | n | n | n | n | n | n
CCOC(=O)Cc1csc(NC(=O)/C=C/c2ccc(OC)cc2)n1 | n | n | n | 72 | n | n
CC(=O)c1c(C)[nH]c(C(=O)OCC(=O)Nc2cc(Cl)ccc2[N+](=O)[O-])c1C | n | 88.1 | n | n | n | 69.8
CC(=O)N(c1ccc(Cl)cc1)c1cn(C(C)=O)c2ccccc12 | n | n | n | n | n | n
O=C(N/N=C/c1cccc([N+](=O)[O-])c1)c1ccc2c(c1)OCCO2 | n | n | n | 68.1 | n | n
N#C/C(=C(/O)c1ccc([N+](=O)[O-])o1)c1nc2ccccc2[nH]1 | n | n | n | n | n | 50
Cc1ccccc1Nc1cc2ccccc2c(=O)[nH]1 | n | n | n | 88.4 | n | n
CCOC(=O)COc1ccc(Br)cc1/C=C\c1[nH]c(=O)[nH]c(=O)c1[N+](=O)[O-] | n | 74 | n | n | n | n
O=C(Nn1c(SCc2cccc([N+](=O)[O-])c2)nc2ccccc2c1=O)c1ccccc1 | n | n | n | n | n | n
CCOc1ccc(S(=O)(=O)N2CCCCC2)cc1NC(=O)Cc1cccc(C(F)(F)F)c1 | n | n | x | n | x | n
N/C(=N\c1nc2ccccc2o1)NC(=O)/C=C/c1ccccc1 | n | 55 | n | n | n | n
COc1cc(/C=C/C(=O)N2C(=O)c3cccc(N)c3C2=O)cc(OC)c1OC | n | 91.9 | n | n | n | n
COc1ccc(CNC(=O)c2ccc3ccccc3n2)cc1OC | n | 54 | n | n | n | n
COc1c2ccc(OCC/C(C)=C/C(=O)C=C(C)C)cc2nc2occc12 | n | n | x | n | x | n
Oc1c(N=Nc2ccccn2)ccc2ccccc12 | n | 80.3 | 73.7 | 74.5 | n | n
Cc1cc(C)n(CCC(=O)N/N=C/c2ccc(O)cc2)n1 | n | n | n | n | n | n
Cc1c(C(=O)N2CCc3ccccc3C2)sc2nc(-c3ccccc3)cn12 | n | n | n | n | n | n
Cc1c(C(=O)NCCC2=CCCCC2)oc2ccc(S(=O)(=O)N3CCOCC3)cc12 | n | 52 | x | n | n | n
CN(CC(=O)N1CCOCC1)S(=O)(=O)c1ccc2ccccc2c1 | n | n | n | n | n | n
Cc1cc(=O)n2c3c(c4c(cc13)c(CN(C)C)cc(=O)n4C)OC2 | n | n | x | n | x | 52.2
ClC1=C(Cl)C(Cl)=C(Cl)C1=C/C=C/c1ccccc1 | n | n | 113 | n | n | n
